Each structure is given as a SMILES string. Where “and” joins values, the source holds several entries; their conditions need not be identical. Identical values can stand only once. Compounds without any hit were thinned out: in the full panel of roughly 83,000, 20% have a hit.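 Cell lines were cultured in 96-well plates, exposed to a single compound concentration, and assessed for percent growth 48 hours later.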 Calls of active or inactive are those of the source. The calls were made as follows: active = growth percent below 10; inactive = the rest.

This passage reports growth results from PubChem BioAssay (NCI).

Among the test systems are SK-MEL-2 melanoma; EKVX NSCLC; SN12C renal; UO-31 renal; ACHN renal; CAKI-1 renal; A498 renal; CCRF-CEM leukemia; MOLT-4 leukemia; RPMI-8226 leukemia; OVCAR-8 ovarian; OVCAR-5 ovarian; OVCAR-4 ovarian; SK-OV-3 ovarian; IGROV1 ovarian; HS 578T breast; NCI/ADR-RES ovarian.
What all share (experiment): NCI-60 one-dose screen, 48 h (100 = growth as untreated, 0 = no growth, -100 = all killed)
The next assay concerns SR leukemia. The note with it: 10 µM unless noted.
Another assay relates to TK-10 renal. The note with it: 10 µM.
The subject of the next assay is OVCAR-3 ovarian. The note with it: 10 µM.

As to `CCCC1CCC(=C2C(=O)CCC2=O)O1` (stereo unspecified), the growth in the assay on SK-MEL-2 melanoma (10 µM) was 116% (inactive) and 125% (inactive); in the assay with EKVX NSCLC (10 µM), 86.2% (inactive) and 101% (inactive); in the assay on SN12C renal (10 µM), 90.5% (inactive) and 101% (inactive); in the assay on UO-31 renal (10 µM) it was 84.8% (inactive) and 96.3% (inactive); in the assay on ACHN renal (10 µM), 95.7% (inactive) and 96.2% (inactive); with CAKI-1 renal (10 µM), 93.9% (inactive) and 90.5% (inactive). The growth in the assay with A498 renal (10 µM) is 108% (inactive) and 105% (inactive); in the assay on CCRF-CEM leukemia (10 µM), 123% (inactive) and 99.8% (inactive); in the assay with MOLT-4 leukemia (10 µM) it was 134% (inactive) and 120% (inactive); with SR leukemia, 96.5% (inactive) and 78.2% (inactive); with RPMI-8226 leukemia (10 µM) it was 119% (inactive) and 113% (inactive); in the assay on OVCAR-8 ovarian (10 µM) it was 112% (inactive). The growth in the assay with OVCAR-5 ovarian (10 µM) was 96.8% (inactive) and 97% (inactive); with OVCAR-4 ovarian (10 µM), 98.2% (inactive); with SK-OV-3 ovarian (10 µM) it was 104% (inactive) and 110% (inactive); in the assay on IGROV1 ovarian (10 µM) it was 121% (inactive); with HS 578T breast (10 µM) it was 109% (inactive) and 97.8% (inactive); in the assay with NCI/ADR-RES ovarian (10 µM), 108% (inactive) and 106% (inactive).

As to `COC(=O)C1C(O)C(C)C(O)C(C)C=C(C)C2=C3C(=C(C)C(=O)c4c(O)c(c(C)c(OC(C)=O)c43)NC(=O)C(C)=C/C=C\C(C)C(O)C(C)C1O)OCO2` (stereo unspecified), the growth was 26.5% (inactive) in the assay on SK-MEL-2 melanoma (10 µM); 119% (inactive) in the assay on EKVX NSCLC (10 µM); 99.8% (inactive) in the assay on SN12C renal (10 µM); 89.3% (inactive) in the assay with UO-31 renal (10 µM); 118% (inactive) with TK-10 renal; 104% (inactive) with ACHN renal (10 µM). Besides, the growth in the assay on CAKI-1 renal (10 µM) is 133% (inactive); in the assay on A498 renal (10 µM), 123% (inactive); with CCRF-CEM leukemia (10 µM) it was 103% (inactive); in the assay on MOLT-4 leukemia (10 µM), 153% (inactive); in the assay with SR leukemia it was 138% (inactive); with RPMI-8226 leukemia (10 µM), 118% (inactive). In addition, the growth in the assay on OVCAR-8 ovarian (10 µM) is 114% (inactive); with OVCAR-5 ovarian (10 µM), 104% (inactive); in the assay on OVCAR-4 ovarian (10 µM), 108% (inactive); with SK-OV-3 ovarian (10 µM), 116% (inactive); in the assay on IGROV1 ovarian (10 µM), 163% (inactive); in the assay on HS 578T breast (10 µM) it was 116% (inactive). Further, the growth with NCI/ADR-RES ovarian (10 µM) is 121% (inactive).

In the case of `Nc1nc(=S)c2ncn(C3OC(CO)C(O)C3O)c2[nH]1` (stereo unspecified), the growth is 93% (inactive) and 15.6% (inactive) with SK-MEL-2 melanoma (10 µM); 110% (inactive) and 23.3% (inactive) with EKVX NSCLC (10 µM); 107% (inactive) and 26% (inactive) in the assay with SN12C renal (10 µM); 95.4% (inactive) and 19.8% (inactive) with UO-31 renal (10 µM); 112% (inactive) and 17.2% (inactive) in the assay with ACHN renal (10 µM); 113% (inactive) and -8.94% (active) in the assay on CAKI-1 renal (10 µM). Moreover, the growth is 125% (inactive) and 29.6% (inactive) in the assay on A498 renal (10 µM); 96.4% (inactive) and 24.2% (inactive) in the assay on CCRF-CEM leukemia (10 µM); 100% (inactive) and 13.4% (inactive) in the assay with MOLT-4 leukemia (10 µM); 119% (inactive) with SR leukemia; 103% (inactive) and 0.898% (active) with RPMI-8226 leukemia (10 µM); 100% (inactive) and 13.1% (inactive) with OVCAR-8 ovarian (10 µM). Further, the growth in the assay with OVCAR-5 ovarian (10 µM) was 101% (inactive) and 45.2% (inactive); in the assay on OVCAR-4 ovarian (10 µM) it was 103% (inactive) and 29.3% (inactive); in the assay on SK-OV-3 ovarian (10 µM), 118% (inactive); in the assay with IGROV1 ovarian (10 µM) it was 108% (inactive); with HS 578T breast (10 µM), 163% (inactive) and 50.6% (inactive); in the assay with NCI/ADR-RES ovarian (10 µM) it was 106% (inactive) and 29.9% (inactive).

Turning to `O=c1ccn(C2CC(O)C(COC(c3ccccc3)(c3ccccc3)c3ccccc3)O2)c(=O)[nH]1` (stereo unspecified), the growth is 26% (inactive) in the assay on SK-MEL-2 melanoma (100 µM); 52.8% (inactive) with EKVX NSCLC (100 µM); 95.9% (inactive) in the assay on SN12C renal (10 µM); 38.8% (inactive) in the assay on SN12C renal (100 µM); 54.6% (inactive) in the assay with UO-31 renal (10 µM); 37.1% (inactive) in the assay on UO-31 renal (100 µM). Besides, the growth is 86.4% (inactive) in the assay with ACHN renal (10 µM); 56.9% (inactive) in the assay on ACHN renal (100 µM); 127% (inactive) with CAKI-1 renal (10 µM); 30.3% (inactive) in the assay on CAKI-1 renal (100 µM); 98.6% (inactive) in the assay on A498 renal (10 µM); 102% (inactive) with A498 renal (100 µM). Moreover, the growth is 45.5% (inactive) with CCRF-CEM leukemia (100 µM); 67.1% (inactive) in the assay with MOLT-4 leukemia (10 µM); 9.6% (active) with MOLT-4 leukemia (100 µM); 33.2% [100 µM] (inactive) in the assay on SR leukemia; 95.8% (inactive) in the assay on RPMI-8226 leukemia (10 µM); 40.2% (inactive) in the assay with RPMI-8226 leukemia (100 µM). Besides, the growth was 80.7% (inactive) in the assay with OVCAR-8 ovarian (10 µM); 44.9% (inactive) in the assay on OVCAR-8 ovarian (100 µM); 101% (inactive) with OVCAR-5 ovarian (10 µM); 73.7% (inactive) with OVCAR-5 ovarian (100 µM); 94.5% (inactive) with OVCAR-4 ovarian (10 µM); 38.5% (inactive) with OVCAR-4 ovarian (100 µM). The growth is 99.8% (inactive) in the assay on SK-OV-3 ovarian (10 µM); 94.9% (inactive) in the assay on SK-OV-3 ovarian (100 µM); 99.2% (inactive) in the assay on IGROV1 ovarian (10 µM); 58.1% (inactive) in the assay on IGROV1 ovarian (100 µM); 89.3% (inactive) in the assay on HS 578T breast (10 µM); 55.7% (inactive) in the assay with HS 578T breast (100 µM). Further, the results for the growth in the assay on NCI/ADR-RES ovarian (10 µM) and with NCI/ADR-RES ovarian (100 µM) were 85% (inactive) and 44.3% (inactive), respectively.

Turning to `O=C(Nc1ccc(C(=O)O)c(O)c1)c1ccccc1`, the growth is 113% (inactive) and 97.3% (inactive) with SK-MEL-2 melanoma (10 µM); 98.9% (inactive) and 93.7% (inactive) in the assay with EKVX NSCLC (10 µM); 95.2% (inactive) and 101% (inactive) in the assay with SN12C renal (10 µM); 81.3% (inactive) and 88.6% (inactive) in the assay with UO-31 renal (10 µM); 106% (inactive) and 94.5% (inactive) in the assay on TK-10 renal; 96% (inactive) and 96.3% (inactive) in the assay with ACHN renal (10 µM). Besides, the growth was 102% (inactive) and 85.8% (inactive) in the assay on CAKI-1 renal (10 µM); 121% (inactive) and 139% (inactive) in the assay with A498 renal (10 µM); 130% (inactive) and 124% (inactive) in the assay with CCRF-CEM leukemia (10 µM); 109% (inactive) and 119% (inactive) in the assay with MOLT-4 leukemia (10 µM); 113% (inactive) and 122% (inactive) with SR leukemia; 132% (inactive) and 105% (inactive) with RPMI-8226 leukemia (10 µM). The growth with OVCAR-8 ovarian (10 µM) was 97.7% (inactive) and 99.8% (inactive); in the assay with OVCAR-5 ovarian (10 µM), 93.8% (inactive) and 100% (inactive); with OVCAR-4 ovarian (10 µM), 108% (inactive) and 112% (inactive); in the assay on SK-OV-3 ovarian (10 µM), 100% (inactive) and 108% (inactive); in the assay with IGROV1 ovarian (10 µM), 100% (inactive) and 103% (inactive); in the assay with OVCAR-3 ovarian, 115% (inactive) and 125% (inactive). For the same compound, the growth in the assay with HS 578T breast (10 µM) is 130% (inactive) and 119% (inactive); in the assay on NCI/ADR-RES ovarian (10 µM) it was 84.2% (inactive) and 100% (inactive).

As for `NNc1ccc2ccccc2c1`, the growth in the assay with SK-MEL-2 melanoma (10 µM) was 101% (inactive) and 108% (inactive); in the assay on EKVX NSCLC (10 µM), 76.7% (inactive) and 93% (inactive); in the assay with SN12C renal (10 µM), 94.7% (inactive) and 102% (inactive); with UO-31 renal (10 µM), 52.5% (inactive) and 68.7% (inactive); in the assay with TK-10 renal it was 109% (inactive) and 120% (inactive); in the assay on ACHN renal (10 µM) it was 81.6% (inactive) and 98.7% (inactive). For the same compound, the growth is 84.6% (inactive) and 95.5% (inactive) in the assay on CAKI-1 renal (10 µM); 88.5% (inactive) with A498 renal (10 µM); 84.1% (inactive) and 114% (inactive) in the assay on CCRF-CEM leukemia (10 µM); 94.3% (inactive) and 109% (inactive) with MOLT-4 leukemia (10 µM); 82.3% (inactive) and 94.9% (inactive) in the assay on SR leukemia; 92.8% (inactive) and 97.2% (inactive) with RPMI-8226 leukemia (10 µM). Also, the growth with OVCAR-8 ovarian (10 µM) was 97.8% (inactive) and 96.2% (inactive); in the assay on OVCAR-5 ovarian (10 µM), 92.3% (inactive) and 93% (inactive); in the assay with OVCAR-4 ovarian (10 µM), 89.9% (inactive) and 88.2% (inactive); in the assay on SK-OV-3 ovarian (10 µM) it was 76.3% (inactive) and 91.1% (inactive); in the assay with IGROV1 ovarian (10 µM) it was 83% (inactive) and 103% (inactive); with HS 578T breast (10 µM), 96.1% (inactive) and 98.9% (inactive). Besides, in the assay with NCI/ADR-RES ovarian (10 µM), the growth is 97.1% (inactive) and 101% (inactive).
